# Experimental data published in PubChem BioAssay AID1961 (Sanford-Burnham Center for Chemical Genomics, 2009).
# The whole screen tested about 290,000 compounds, of which about 140 (0.048%) were called active.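 Rule for the calls: active = activation above 40% with more than 50 cells counted in the well; inconclusive = wells holding fewer than 50 cells, flagged as toxic or sparse; inactive = the rest.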 The entries come from a sample that favours actives as a whole.
# Tests used:
# [1] = GPR55 agonists via beta-arrestin recruitment, primary screen, imaging, U2OS cells, beta-arrestin-GFP redistribution (AID 1961); settings: measured here: cytotoxicity, cells analyzed, at 10 µM;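 note: U2OS osteosarcoma cells stably expressing GPR55 and beta-arrestin-GFP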;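 for activation: plate controls were DMSO negative control for no effect and LPI positive control for full effect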
# [2] = target: G-protein coupled receptor 55 (Homo sapiens) (UniProt Q9Y2T6); assay: as above; settings: at 10 µM, stronger effect = higher value
# Chain of G-protein coupled receptor 55 (Homo sapiens) (Q9Y2T6 whole entry, looked up): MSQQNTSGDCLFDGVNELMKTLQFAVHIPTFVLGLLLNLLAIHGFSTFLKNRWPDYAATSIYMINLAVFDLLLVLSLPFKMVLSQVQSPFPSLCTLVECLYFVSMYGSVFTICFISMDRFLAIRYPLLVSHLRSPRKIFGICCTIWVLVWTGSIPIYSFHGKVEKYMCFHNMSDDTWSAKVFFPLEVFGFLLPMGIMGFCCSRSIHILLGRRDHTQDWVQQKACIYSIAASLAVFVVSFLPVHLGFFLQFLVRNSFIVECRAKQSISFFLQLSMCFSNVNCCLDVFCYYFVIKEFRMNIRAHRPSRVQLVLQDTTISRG
Compound,cell count [1] [cells],activation [2]
COc1cccc(NS(=O)(=O)c2ccc3c(c2)NC(=O)C(C)C(=O)N3)c1 (stereo not drawn),385,-0.1% (inactive)
Cc1ccc(/C=N/Nc2ccc3c(C(F)(F)F)cc(C(F)(F)F)nc3n2)cc1,447,-0.2% (inactive)
O=c1cnnc(SCc2ccc([N+](=O)[O-])cc2)[nH]1,243,0.2% (inactive)
CC1(C)CC(NC(=O)c2c(N)no[n+]2[O-])CC(C)(C)N1,241,-0.3% (inactive)
O=C(CNC(=O)c1ccc(N2C(=O)c3ccccc3C2=O)cc1)OCC(=O)c1cccc2ccccc12,341,0% (inactive)
CCN(CC)S(=O)(=O)c1ccc(N2CCOCC2)c(NCC(=O)Nc2ccc(F)cc2)c1,259,-0.1% (inactive)
Cc1ccc(S(=O)(=O)NC2=C(N3CCN(c4ccccc4F)CC3)C(=O)c3ccccc3C2=O)cc1,421,-0.1% (inactive)
O=S(=O)(c1cccc(-c2nn3c(-c4ccncc4)nnc3s2)c1)N1CCOCC1,342,-0.2% (inactive)
Cn1c(SCC(=O)NNC(=O)Nc2ccc(Cl)cc2)nnc1-c1ccccc1,332,-0.1% (inactive)
O=[N+]([O-])c1ccc(/C=C/C2=NN(c3ccccc3)C(c3ccco3)C2)o1 (stereo not drawn),231,21.7% (inactive)
O=C(NCCN1CCN(C(=O)c2ccc(F)cc2)CC1)c1ccc(F)cc1,452,0.2% (inactive)
c1ccc(-c2noc(CN3CCOCC3)n2)cc1,407,0.2% (inactive)
COc1cccc(-n2c(SCC(=O)Nc3cc(C)on3)nc3ccccc3c2=O)c1,336,0.5% (inactive)
COc1ccccc1NC(=O)CSCc1ccc([N+](=O)[O-])cc1,415,-0.1% (inactive)
O=C(CSc1nnc(-c2ccc(F)cc2)o1)NC1CCCC1,360,-0.1% (inactive)
CC(C)(C)NC(=O)COC(=O)c1cc(Br)ccc1Cl,284,-0.3% (inactive)
Cc1cccc2nc(COc3ccc(Cl)c4cccnc34)cn12,263,80.9% (active)

Compound,cell count [1] [cells],activation [2]
Cc1nn2c(C(F)(F)F)c3c(nc2c1-c1ccccc1)CCC3,390,0.4% (inactive)
CC(C)(C)C1=CC(=Nc2ccccc2N)C=C(C(C)(C)C)C1=O,328,-0.1% (inactive)
CCOc1ccccc1C(=O)Oc1ccc2ccc(=O)oc2c1,397,0.9% (inactive)
COc1cc(/C=C/C(=O)Oc2coc(CSc3ncccn3)cc2=O)cc(OC)c1OC,281,-0.2% (inactive)
O=C(O)c1ccc(NC(=O)c2ccc3c(c2)C(=O)N(c2ccccc2)C3=O)cc1,374,-0.1% (inactive)
COc1ccccc1NS(=O)(=O)c1cc([N+](=O)[O-])ccc1N/N=C/c1sc(N2CCOCC2)nc1-c1ccccc1,331,48.8% (active)
CCOC(=O)c1c(CN2CCN(CCO)CC2)n(-c2ccccc2)c2cc(Br)c(O)cc12,355,0.3% (inactive)
O=C(C1=C[C@H](c2ccc(C(F)(F)F)cc2)C[C@H](OCc2ccc(CO)cc2)O1)N1CCOCC1,338,0.1% (inactive)
CCCN1C(=O)/C(=C/c2c(NCCCOCC)nc3c(C)cccn3c2=O)SC1=S,462,5.7% (inactive)
N#Cc1ccccc1NC(=O)CC1CCCCC1,377,-0.1% (inactive)
COCc1[nH]c(=S)[nH]c(=O)c1C,339,-0.1% (inactive)
CSc1cccc(N/C(=N/S(=O)(=O)c2ccccc2)NN)c1,310,0.6% (inactive)
COc1ccc(S(=O)(=O)NCCSC(C)(C)C)cc1Cl,346,-0.1% (inactive)
Nc1cccnc1Sc1ccc(Cl)cc1,377,0% (inactive)
Cc1oc2c(C)c(O)ccc2c(=O)c1N1C(=O)c2ccccc2C1=O,286,0.2% (inactive)
Cc1ccc2oc(=O)cc(CN3CCN(Cc4ccccc4)CC3)c2c1,335,0% (inactive)
Cc1c(Cl)c(=O)oc2cc(OCC(=O)NCc3cccs3)ccc12,357,0% (inactive)
